Most compounds without a hit are left out; they make up all but 4% or so of the library.
aDG glyco up = increases alpha dystroglycan glycosylation | Pro5-aDG cells, alpha-DG glycosylation AlphaScreen (IIH6); 0% Pro5, 100% B10-LARGE cell signal | actives 0.22% (n = 360,000) | AID 624168 | activation, % at 10 µM;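 active means activation of at least 8% versus controls, or a plate z-score of at least 8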;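 further: Pro5 are CHO cells carrying HIG-tagged alpha-DG that lacks glycosylation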
FAS-TE inh = blocks the thioesterase domain of human fatty acid synthase. P49327. recombinant FAS-TE, OMFH fluorogenic substrate, fluorescence endpoint. inhibition, % at 15 µM. actives 0.67% (n = 360,000);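 active means compounds whose normalised, plate-corrected inhibition of enzyme fluorescence in the single-dose primary screen is 50% or more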;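 further: 0% = DMSO with enzyme and 100% = substrate without enzyme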
ADAM10 inh = ADAM10 inhibition, QFRET primary screen | AID 720582 | recombinant ADAM10, EDANS/DABCYL FRET peptide cleavage, 3 h | actives 0.62% (n = 370,000) | inhibition, % at 7 µM | O14672;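 active means inhibition above a per-campaign cutoff equal to the mean of compounds falling between control-based bounds plus 3 SD, cut at about 20% in these data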;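 further: 0% = DMSO wells while the 100% control is not disclosed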
GRIN3A LBD mod = modulators (binders) of human NR3A ligand-binding domain. NR3A LBD differential scanning fluorimetry, Tm shift; 0% = protein alone, 100% = glycine-bound protein. Tm shift relative to glycine control, % at 25 µM. actives 2.5% (n = 340,000). AID 1259313;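 active means melting temperature shift of at least 10% of the positive control shift, at one fixed dose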
ADAM17 inh = inhibitors of human ADAM17. P78536. recombinant ADAM17, EDANS/DABCYL FRET peptide cleavage. inhibition, % at 6.95 µM. actives 0.83% (n = 370,000);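 active means inhibition above the mean of compounds lying between control limits plus 3 SD, set per campaign, cut at about 8.5% in these data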;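 further: 0% = DMSO-only wells as the low control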
* hit, by the source's call; i = inactive; . = no result shown.

SMILES | aDG glyco up | FAS-TE inh | ADAM10 inh | GRIN3A LBD mod | ADAM17 inh
CCc1nc(Nc2cccc(O)c2)c2oc3ccccc3c2n1 | 0 | 8 | . | 21* | .
COc1ccc(C(=O)CCNc2ccc(C)c(Cl)c2)cc1 | 0 | -2 | 2 | -486 | 0
CCOc1ccc(-n2cc(C(=O)N3CCC(C)CC3)c3cc(OC)c(OC)cc3c2=O)cc1 | 7.5* | -1 | -9 | -1 | -4
CN(C(=O)c1ccc(=O)n(Cc2ccc(Cl)cc2)c1)c1ccccc1 | 0 | 0 | -8 | -2 | 0
O=C(C=Cc1ccccc1)Nc1ccccc1 | 0 | 6 | -12 | 2 | -6
CCNC(=S)Nc1ccc(Cc2ccncc2)cc1 | 0 | -3 | 2 | -2 | -4
CC(C)c1ccc(C(=O)N2CCN(CCO)CC2)cc1 | 0 | -5 | -5 | 0 | 1
COc1ccc(CCNC2=C(Cl)C(=O)N(CCc3ccccc3)C2=O)cc1OC | 1 | 9 | -5 | -4 | 1
Cc1c(C2Nc3ccccc3C(=O)N2O)cnn1C (configuration not stated) | 0 | -2 | -16 | 611* | 0
CC1CCc2c(sc(NC(=O)COC(=O)c3ccc(NC(=O)CC#N)cc3)c2C#N)C1 (configuration not stated) | 0 | 9 | -3 | 26* | -5
CCS(=O)(=O)c1ncc(Cl)c(C(=O)Nc2ccc(C)cc2)n1 | 0 | 23 | 5 | -1 | -1
COc1ccc(NC(=S)Nc2cccc([N+](=O)[O-])c2)cc1 | 0 | 14 | 3 | 23* | -1
N#CCC(=O)Nc1ccc(C(=O)NNC(=S)NC2CCCCC2)cc1 | 0 | -6 | -15 | 29* | -3
N#C/C(=C\Nc1ccccc1O)c1nc2ccccc2o1 | 0 | 39 | 1 | 27* | 6
C[C@H]1CCC[C@@]2(O[C@H](CCO)C[C@@H](O)[C@@H]2O)O1 | 0 | -10 | -1 | -1 | -1
COc1ccc(N2C(N)=NC(N)=NC23CCCC3)cc1 | 0 | -7 | 0 | 1 | -4
CCC(Sc1ccccn1)C(=O)Nc1cccc([N+](=O)[O-])c1 (configuration not stated) | 0 | 18 | -2 | 17* | -1
O=C(Nc1ccccc1)c1cccc(S(=O)(=O)Nc2ccccn2)c1 | 0 | -7 | -12 | 16* | -3
Cc1[nH]c2ccccc2c1C(=O)CSc1nc2ncc(Cl)cc2[nH]1 | 0 | 2 | 6 | -1 | 0
CCOC(=O)NC(=O)/C(N=Nc1ccc(C(F)(F)F)cc1)=C(\C)O | 0 | -2 | 5 | 154* | 2
CC(C)(C)c1ccc2c(c1)C(=O)c1ccccc1C2=O | 0 | -5 | 5 | 24* | -3
CCn1c2ccccc2c2cc(NC(=O)COC(=O)c3cc(Cl)c(N)cc3OC)ccc21 | 0 | 28 | -11 | 7 | -8
Cc1cc(SCC(=O)c2ccc(O)c(O)c2)nc2ccccc12 | 0 | 7 | 16 | 12* | 5
N#Cc1c(N)n(-c2ccccc2)c(=O)c2cc([N+](=O)[O-])ccc12 | 0 | 18 | -2 | 25* | -3
COc1cc(C(=O)N/C(=C\c2cn(S(=O)(=O)N(C)C)c3ccccc23)C(=O)NCCCO)cc(OC)c1OC | 0 | -6 | 6 | -3 | 4
SMILES | aDG glyco up | FAS-TE inh | ADAM10 inh | GRIN3A LBD mod | ADAM17 inh
Cc1ccc2[nH]c(=O)c(NC(N)=S)nc2c1 | 0 | -7 | 9 | 11* | 2
O=[N+]([O-])c1ccc(N/N=C/c2cccc(O)c2O)cc1 | 0 | 32 | 4 | 35* | 0
O=C(c1cc2c(ccc3ccccc32)o1)N1CCCCC1 | 0 | 8 | -1 | -1 | -1
CCc1ccc(-c2cc(C)no2)cc1S(=O)(=O)NCCN1CCC(C)CC1 | 0 | -3 | -9 | 15* | -4
CCOC(=O)c1ccc(-c2ccc(/C=N/NC(=O)CN(c3ccccc3Br)S(C)(=O)=O)o2)cc1 | 1 | 46 | -23 | 12* | -9
COc1ccc(/C=C/C(=O)OCc2csc(-c3ccccc3)n2)cc1OC | 0 | 26 | -17 | 18* | -6
O=C(OC12CCCN(C1)/C(=C/c1cccnc1)C2)C1CCCCC1 (configuration not stated) | . | . | -4 | . | 0
O=C(CSc1nc2ccccc2c(=O)n1-c1ccc(F)cc1F)c1c[nH]c2ccccc12 | 0 | 11 | -4 | 19* | 0
Cc1cc(C2N=C(N)Nc3nc4ccccc4n32)c(C)n1-c1ccccc1Cl (configuration not stated) | 0 | -6 | -5 | 12* | 2
Cc1cccc(NCc2cc(Cl)cc(Cl)c2O)n1 | 0 | 27 | 16 | 1 | 4
Cc1cn(-c2cc(C(=O)Nc3ccc(C)c(NC(=O)C(=O)c4c[nH]c5ccccc45)c3)cc(C(F)(F)F)c2)cn1 | 0 | 5 | -2 | 12* | -2
Cc1ccc(CNC(=O)CS(=O)(=O)c2ccccc2)cc1 | 0 | -13 | 1 | 0 | -1
c1ccc(-c2noc(-c3ccccc3-c3ccccc3)n2)cc1 | 0 | 28 | -1 | 13* | -2
CC1=CC(C)C(C(=O)O)C(C(=O)O)C1 (configuration not stated) | 0 | -7 | -1 | 1 | -1
COCCCNC(=O)C[C@H]1C[C@@]2(C(=O)OC)C(=C[C@H](C(C)(C)C)O[C@@H]2C)N(Cc2cccc3ccccc23)C1=O | . | . | 13 | . | 4
COc1ccc(NS(=O)(=O)c2cccc(NC(=O)c3ccc(Cl)nc3)c2)cc1 | 8.5* | 20 | 6 | 1 | 7
COc1cc(/C=N/N=C(/N)c2nonc2N)cc(Br)c1OCc1ccccc1C | 0 | 27 | 12 | 15* | -3
Cc1c(C(C)C)c(=O)n(-c2ccc(S(=O)(=O)NCc3ccccc3)cc2)n1C | 8.4* | -6 | 5 | 2 | 0
COc1ccc(C(=O)Nc2ccc(C(=O)Nc3nccs3)cc2)cc1[N+](=O)[O-] | 0 | -6 | -7 | 22* | 0
CC(=O)Nc1cccc(NC(=O)CSc2nnc(NC(=O)c3ccco3)s2)c1 | 0 | -3 | -16 | 11* | -4
Cc1cc(O)c(NC(=O)c2cccc([N+](=O)[O-])c2)cc1C | 0 | 3 | 0 | 17* | -5
Cc1ccc(NC(=O)c2ccc(NS(=O)(=O)c3c(C)noc3C)cc2)cc1C | 0 | 0 | 5 | 30* | -1
OC(c1ccccc1)c1ncc(-c2ccc(Cl)cc2)[nH]1 (configuration not stated) | 0 | -3 | 0 | . | 4
CCC1(c2ccc(F)cc2)NC(=O)N(CC(=O)N2CCN(S(=O)(=O)c3ccc(C)cc3)CC2)C1=O (configuration not stated) | 0 | 4 | 1 | 0 | -1
O=C(O)CC/C(=C\c1ccc(N2CCOCC2)c([N+](=O)[O-])c1)c1nc2ccccc2s1 | 0 | -5 | 9 | 5 | 4
CCOC(=O)[C@]12CCC=C1N(CCC1=CCCCC1)C(=O)[C@H](CC(=O)NCc1ccc(OC)c(OC)c1)C2 | 0 | -4 | -9 | . | -5
COc1ccc2ccccc2c1/C=N/NC(=O)c1ccc([N+](=O)[O-])cc1 | 0 | -5 | -3 | 1 | -1
